Assay [1] has as its target Progesterone receptor (Homo sapiens) (UniProt P06401). Put plainly: qHTS assay to identify small molecule antagonists of the progesterone receptor (PR) signaling pathway (AID 1346795; active = well fitted inhibition curve with a large enough effect in the signal ratio in the repeat runs, not every such curve was filed as active; the % refers to the signal ratio; also: potency is read from the fitted curve at half-maximal effect). The essentials: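 In HEK293T cells bearing the PR-UAS-bla reporter, compound effects on promegestone-driven (1 nM) beta-lactamase expression are assessed after 16 hr using a fluorescent FRET substrate incubated 2 hr at room temperature.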
In general terms: In qHTS, concentration-response curves come from the screen itself.

The nature of assay [2]: qHTS assay to identify small molecule antagonists of the TGF-beta/Smad signaling pathway - cell viability counter screen (AID 1346824). Also: nearly all actives have a fitted effect of over 50% in size. In short, it runs like this:
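SBE-bla HEK 293T cells were plated overnight at 37 C, then given compounds in DMSO plus TGF-beta1 (added as 0.25 ng/mL solution) for 5 hr. After the bla read, CellTiter-Glo was added to the same wells and luminescence read after 30 min at room temperature.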

A short description of assay [3]: qHTS assay to identify small molecule agonists of the TGF-beta/Smad signaling pathway - cell viability counter screen (AID 1346829). Also: top concentration of the series differs between compounds; nearly all actives have a fitted effect of over 45% in size. In short, it runs like this:
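Here the cytotoxicity of library compounds is measured in SBE-bla HEK 293T cells treated for 5 hr, using CellTiter-Glo added to wells already read for the beta-lactamase reporter.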

Assay [4] in a line: Human pregnane X receptor (PXR) small molecule agonists, qHTS cell viability counter screen (AID 1346977). Also: nearly all actives have a fitted effect of over 50% in size. Also: potency is read from the fitted curve at half-maximal effect. The essentials:
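Tox21 qHTS format; PXR-Luc HepG2, 2,000/well, charcoal-stripped FBS 5%. Cpd exposure 24hr. Read: CellTiter-Fluor fluorescence, multiplexed with luciferase.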

Assay [5] can be described thus: Caspase-3/7 induction in CHO-K1 cells by small molecules, qHTS cell viability counter screen (AID 1346979). Also: nearly all actives have a fitted effect of over 35% in size. Also: potency is read from the fitted curve at half-maximal effect. In short, it runs like this:
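CellTiter-Fluor viability check, qHTS format: wild-type CHO-K1, 16hr compound treatment, 1hr reagent incubation, fluorescence read.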

Assay [6] is described as follows: Caspase-3/7 induction in CHO-K1 cells by small molecules, qHTS assay (AID 1346980). Also: nearly all actives have a fitted effect of over 15% in size. In short, it runs like this: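 Wild-type cells were seeded at 1,500 per well and settled 5 hr at 37 C, 5% CO2, then exposed to DMSO-dissolved compounds for 17 hr. Caspase-Glo 3/7 reagent was added, and luminescence was read after 30min at room temperature.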
For assay [7], the target named is Nuclear receptor subfamily 1 group I member 2 (Homo sapiens) (UniProt O75469). Nature of the assay: Human pregnane X receptor (PXR) small molecule agonists, qHTS assay (AID 1346982). Also: nearly all actives have a fitted effect of over 35% in size. Also: potency is read from the fitted curve at half-maximal effect. The essentials:
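HepG2 PXR-Luc reporter line, 5% charcoal-stripped FBS; 5 hr pre-incubation, compound (DMSO) 24 hr at 37 C/5% CO2; ONE-Glo 30 min RT; luminescence read-out.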

For assay [8], the target named is Cytochrome P450 2D6 (Homo sapiens) (UniProt P10635). Nature of the assay: Cytochrome P450 Family 2 Subfamily D Member 6 (CYP2D6) small molecule antagonists: luciferase reporter qHTS assay (AID 1671196). Also: nearly all actives have a fitted effect of over 50% in size. Also: potency is read from the fitted curve at half-maximal effect. The essentials: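 Luminogenic proluciferin substrate, CYP2D6 enzyme; 10 min RT preincubation with compound, NADPH regeneration system added, 1 h RT. Stop/detection reagent, 20 min RT, luminescence read (RLU). Signal proportional to CYP activity.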
For orientation: A reporter such as luciferase makes a cellular process visible.

A short description of assay [9]: qHTS assay to identify small molecule agonists of the estrogen receptor alpha (ER-alpha) signaling pathway in the presence of an antagonist - cell viability counter screen (AID 1259386). Also: series mostly up to about 92 µM; nearly all actives have a fitted effect of over 30% in size. In short, it runs like this: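 Read-out: CellTiter-Fluor fluorescence after 1hr reagent incubation, measured in the same wells as the luciferase readout. VM7Luc4E2 cells were exposed to 15 compound concentrations with 10.0nM ICI-182,780 for 22hr at 37C.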

The nature of assay [10]: qHTS assay to identify small molecule antagonists of the progesterone receptor (PR) signaling pathway - cell viability counter screen (AID 1346798). Also: nearly all actives have a fitted effect of over 50% in size. Also: potency is read from the fitted curve at half-maximal effect. In short, it runs like this: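 Following a 4 hr attachment, PR-UAS-bla HEK293T cells in charcoal-stripped FBS medium were exposed to compounds with R5020 for 16 hr; CellTiter-Glo was added and luminescence read after 30 min at room temperature.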

The target of assay [11] is Thyrotropin-releasing hormone receptor (Homo sapiens) (UniProt P34981). Put plainly: qHTS assay to identify small molecule antagonists of the thyrotropin-releasing hormone receptor (TRHR) signaling pathway (AID 1346877; active = well fitted inhibition curve with a large enough effect in the repeat runs, not every such curve was filed as active; also: series mostly up to about 51 µM). In short, it runs like this: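 HEK293/TRHR cells, 18 h, 37 °C; Ca2+ dye 2 h; cpd 5 min RT; TRH 1 nM final; fluorescence read 3 min, 1 s intervals; 15 concs, triplicate.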

For assay [12] the target is unchanged. Put plainly: qHTS assay to identify small molecule agonists of the thyrotropin-releasing hormone receptor (TRHR) signaling pathway (AID 1346891; calls by dose curve; also: series mostly up to about 58 µM). The essentials: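 Screening of agonists relied on calcium signalling in HEK293 cells expressing human TRHR: dye loading 2 h at 37 °C preceded compound addition and a 3-min fluorescence time course.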
Assay [13] is described as follows: Caspase-3/7 induction in HepG2 cells by small molecules, qHTS cell viability counter screen (AID 1346981). Also: nearly all actives have a fitted effect of over 30% in size. Also: potency is read from the fitted curve at half-maximal effect. The essentials: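 Fluorescence read-out of live-cell protease activity (CellTiter-Fluor) after 1 hr with reagent. This was measured in the same wells as the caspase-3/7 luminescence, on HepG2 cells exposed to DMSO-dissolved compounds for 16 hr at 37 C.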

Assay [14] in a line: qHTS assay to identify small molecule agonists of the TGF-beta/Smad signaling pathway (AID 1346859; active = well fitted activation curve with a large enough effect in the signal ratio in the repeat runs, not every such curve was filed as active; the % refers to the signal ratio; also: series mostly up to about 77 µM). The essentials:
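Each well held 4,000 SBE-bla HEK 293T cells incubated overnight before compound addition; 5 hr later the cleavable FRET substrate went on for 2 hr at room temperature, and fluorescence was read at two emissions.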

A short description of assay [15]: Caspase-3/7 induction in HepG2 cells by small molecules, qHTS assay (AID 1346978). Also: nearly all actives have a fitted effect of over 15% in size. In short, it runs like this: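 Wild-type HepG2 cells (2,000/well) were settled 5 h at 37 C, 5% CO2, then exposed to compounds in DMSO for 17 h. Caspase-3/7 activity was read by luminescence 30 min after adding Caspase-Glo 3/7 reagent at room temperature.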
Assay [16] addresses Progesterone receptor (Homo sapiens) (UniProt P06401). Nature of the assay: qHTS assay to identify small molecule agonists of the progesterone receptor (PR) signaling pathway (AID 1346784; calls by dose curve; also: nearly all actives have a fitted effect of over 30% in size). In short, it runs like this:
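Compounds were tested for PR agonism in HEK 293T cells bearing a beta-lactamase gene under UAS control. Treatment lasted 16 hr at 37C; signal came from fluorescence of a FRET substrate.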

A short description of assay [17]: qHTS assay to identify small molecule agonists of the progesterone receptor (PR) signaling pathway - cell viability counter screen (AID 1346799; calls by dose curve; also: nearly all actives have a fitted effect of over 45% in size). The essentials: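 Here, 3,000 PR-UAS-bla HEK293T cells per well were treated with compounds for 16 hr after a 6 hr preincubation at 37C and 5% CO2; cell viability is the CellTiter-Glo luminescence signal.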
Assay [18] addresses Nuclear receptor subfamily 1 group I member 2 (Rattus norvegicus) (UniProt Q9R1A7). Put plainly: Rat pregnane X receptor (rPXR) activation by small molecules, qHTS assay (AID 1346983). Also: nearly all actives have a fitted effect of over 20% in size. The following applies: rPXR luciferase reporter cells, One-Glo luminescence, 24 h; stronger effect = higher value. The essentials:
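Cell-based rPXR luciferase reporter assay, 2,000 cells per well, rested 5hr at 37 C before compound addition in DMSO, then 24 hr at 37 C. One-Glo reagent was added and luminescence read after 30 min at room temperature.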

For assay [19], the target named is Nuclear receptor subfamily 1 group I member 2 (Homo sapiens) (UniProt O75469). Put plainly: CYP3A4 induction through human pregnane X receptor (PXR) by small molecules, qHTS assay (AID 1346984). Also: nearly all actives have a fitted effect of over 40% in size. In short, it runs like this: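 HepG2-derived DPX-2 line carrying PXR plus a CYP3A4-promoter luciferase reporter; cells plated 5 hr, compound-exposed 24 hr at 37C. CYP3A4 activity probed with 3uM (final) Luciferin-IPA for 3hr, then luciferase read after One-Glo.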

The target is the same in assay [20]. Nature of the assay: Human pregnane X receptor (PXR) activation by small molecules, qHTS assay (AID 1346985). Also: nearly all actives have a fitted effect of over 40% in size. In short, it runs like this:
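DPX-2 cells (HepG2 co-transfected with a PXR response element and a CYP3A4-promoter luciferase construct) were seeded at 2,000 per well, rested 5 hr at 37C, then exposed to DMSO-dissolved compounds for 24 hr. Activation was read as luciferase luminescence.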

Values without a mark were called inactive. Inconclusive results are not listed. Active and inactive are the calls of the source. Unless noted, calls follow the shape of the dose curve; as a rule, active = well fitted curve in the direction sought with a large enough effect in the repeat runs; inconclusive = weak or mixed curves; inactive = no such curve, though single readings can be large; an effect the other way counts as inactive or inconclusive.
% is scaled to controls: 0 for no effect and ±100 for the full control effect.

Chain of Progesterone receptor (Homo sapiens) (P06401 whole entry, looked up): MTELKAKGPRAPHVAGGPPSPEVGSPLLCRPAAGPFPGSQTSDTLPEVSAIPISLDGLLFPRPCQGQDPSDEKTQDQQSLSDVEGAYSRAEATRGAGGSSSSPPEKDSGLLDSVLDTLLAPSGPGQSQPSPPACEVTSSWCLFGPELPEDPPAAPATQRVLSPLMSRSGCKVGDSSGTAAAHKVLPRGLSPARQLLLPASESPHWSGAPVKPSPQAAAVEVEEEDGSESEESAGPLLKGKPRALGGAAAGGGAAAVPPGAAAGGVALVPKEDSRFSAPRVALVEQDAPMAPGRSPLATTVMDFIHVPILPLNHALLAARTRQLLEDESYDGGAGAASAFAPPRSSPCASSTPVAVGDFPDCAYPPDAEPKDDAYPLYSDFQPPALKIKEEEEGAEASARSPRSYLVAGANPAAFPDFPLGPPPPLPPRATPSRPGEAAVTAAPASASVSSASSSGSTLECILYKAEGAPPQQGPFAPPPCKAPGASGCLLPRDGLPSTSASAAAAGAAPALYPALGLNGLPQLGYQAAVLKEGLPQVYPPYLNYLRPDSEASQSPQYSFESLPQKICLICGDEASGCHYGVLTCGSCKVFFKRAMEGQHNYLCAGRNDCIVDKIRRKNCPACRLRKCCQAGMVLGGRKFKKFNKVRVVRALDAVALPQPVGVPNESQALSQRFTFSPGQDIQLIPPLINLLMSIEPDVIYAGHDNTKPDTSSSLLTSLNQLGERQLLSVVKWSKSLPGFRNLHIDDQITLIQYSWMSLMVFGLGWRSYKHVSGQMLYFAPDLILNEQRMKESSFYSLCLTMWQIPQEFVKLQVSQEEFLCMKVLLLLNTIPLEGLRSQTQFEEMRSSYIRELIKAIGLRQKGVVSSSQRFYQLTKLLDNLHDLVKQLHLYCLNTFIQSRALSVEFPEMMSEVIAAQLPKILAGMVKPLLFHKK
Chain of Cytochrome P450 2D6 (Homo sapiens) (P10635 whole entry, looked up): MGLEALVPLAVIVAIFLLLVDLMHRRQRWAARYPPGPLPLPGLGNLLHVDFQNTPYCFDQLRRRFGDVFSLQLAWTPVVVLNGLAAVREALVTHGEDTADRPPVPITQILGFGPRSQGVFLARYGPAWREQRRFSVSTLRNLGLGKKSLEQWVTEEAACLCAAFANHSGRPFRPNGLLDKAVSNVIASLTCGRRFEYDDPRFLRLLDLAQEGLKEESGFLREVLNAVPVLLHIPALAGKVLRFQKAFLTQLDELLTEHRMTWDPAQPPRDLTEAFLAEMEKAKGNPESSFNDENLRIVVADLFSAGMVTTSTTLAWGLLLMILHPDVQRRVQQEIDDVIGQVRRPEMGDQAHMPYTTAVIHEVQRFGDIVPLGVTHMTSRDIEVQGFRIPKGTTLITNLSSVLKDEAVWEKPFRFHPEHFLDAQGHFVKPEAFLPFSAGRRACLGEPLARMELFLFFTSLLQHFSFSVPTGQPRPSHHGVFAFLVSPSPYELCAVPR
Chain of Thyrotropin-releasing hormone receptor (Homo sapiens) (P34981 whole entry, looked up): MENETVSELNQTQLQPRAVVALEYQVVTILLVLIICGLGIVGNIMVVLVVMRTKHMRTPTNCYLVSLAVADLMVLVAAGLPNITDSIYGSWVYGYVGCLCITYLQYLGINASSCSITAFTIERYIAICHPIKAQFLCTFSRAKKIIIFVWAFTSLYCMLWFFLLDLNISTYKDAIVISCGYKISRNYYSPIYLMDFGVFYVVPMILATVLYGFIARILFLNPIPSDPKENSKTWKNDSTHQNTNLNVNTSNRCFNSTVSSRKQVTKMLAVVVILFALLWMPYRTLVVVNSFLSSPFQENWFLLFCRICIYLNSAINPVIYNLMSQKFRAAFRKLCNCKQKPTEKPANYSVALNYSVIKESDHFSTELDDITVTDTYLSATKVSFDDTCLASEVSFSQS
Chain of Nuclear receptor subfamily 1 group I member 2 (Homo sapiens) (O75469 whole entry, looked up): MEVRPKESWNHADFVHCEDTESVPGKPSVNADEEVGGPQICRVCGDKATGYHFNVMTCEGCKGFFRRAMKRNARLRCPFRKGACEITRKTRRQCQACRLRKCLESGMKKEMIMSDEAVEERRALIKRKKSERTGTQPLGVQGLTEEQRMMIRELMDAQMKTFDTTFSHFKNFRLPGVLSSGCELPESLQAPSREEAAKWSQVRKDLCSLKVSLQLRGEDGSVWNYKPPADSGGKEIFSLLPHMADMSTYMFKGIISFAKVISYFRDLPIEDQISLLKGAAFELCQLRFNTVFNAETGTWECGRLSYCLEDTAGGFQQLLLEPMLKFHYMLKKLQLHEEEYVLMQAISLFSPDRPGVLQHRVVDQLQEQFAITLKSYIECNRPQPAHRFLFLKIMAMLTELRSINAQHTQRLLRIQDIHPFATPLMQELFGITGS
Chain of Nuclear receptor subfamily 1 group I member 2 (Rattus norvegicus) (Q9R1A7 whole entry, looked up): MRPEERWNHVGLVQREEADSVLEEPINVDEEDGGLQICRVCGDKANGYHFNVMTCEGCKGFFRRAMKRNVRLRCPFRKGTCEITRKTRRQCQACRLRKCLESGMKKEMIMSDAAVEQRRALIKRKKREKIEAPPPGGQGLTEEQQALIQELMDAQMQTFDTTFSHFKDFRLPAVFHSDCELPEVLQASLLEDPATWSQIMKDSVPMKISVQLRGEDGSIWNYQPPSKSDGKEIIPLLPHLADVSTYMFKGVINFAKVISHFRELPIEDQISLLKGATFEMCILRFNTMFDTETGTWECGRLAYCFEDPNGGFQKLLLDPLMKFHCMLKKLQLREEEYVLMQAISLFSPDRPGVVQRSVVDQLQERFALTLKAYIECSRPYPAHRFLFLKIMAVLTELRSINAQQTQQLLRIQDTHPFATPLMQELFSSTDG

As for `O=C(c1ccc(O)c(O)c1)c1ccc(O)cc1O`, the Potency in [1] was 15.3 µM (active); in assay [4], 50.1 µM (active); in assay [5], 54.4 µM (active); in assay [7], 54.4 µM (active); in [8], 3.55 µM (active). The Potency result in assay [2], in assay [3] and in [6] was “inactive” each time.
As to `c1ccc(SSc2ccccc2)cc1`, the Potency result in assay [9], in assay [10], in [2], in assay [3], in assay [11] and in assay [4] was “inactive” in each case. The Potency result in assay [6] and in [13] was “inactive” throughout. Besides, in [12], the compound was called inactive. Also, the Potency in assay [7] was 27.5 µM (active).
Regarding `Cc1ccc(O)c(O)c1`, the Potency in assay [1] was 42 µM (active); in assay [5] it was 52.9 µM (active); in [7], 59.4 µM (active). Moreover, the Potency result in assay [2], in assay [3], in assay [14], in assay [11], in [15] and in assay [8] was “inactive” each time. Moreover, the call in [12] was inactive.
Regarding `CN(C)Cc1ccccc1O`, the Potency result in assay [16], in assay [1], in assay [10], in assay [17], in [2] and in assay [3] was “inactive” throughout. The Potency result in assay [14], in assay [11], in [4], in [15], in [5] and in [6] was “inactive” throughout. Further, the Potency entry in [13], in assay [7] and in assay [8] was “inactive” in each case. Further, in [12], the compound was called inactive.
Consider `CN1CCN(Cc2cc(-c3ccc4[nH]c(=O)oc4c3)co2)[C@@H](c2ccc(F)cc2)C1`, for which the Potency result in assay [16], in [10], in assay [2], in [3], in [14] and in assay [11] was “inactive” each time. The Potency entry in assay [15] and in assay [6] was “inactive” in each case. For the same compound, the Potency in assay [1] was 46.7 µM (active); in assay [4], 46.7 µM (active); in assay [5] it was 58.8 µM (active); in [7] it was 10.5 µM (active); in [8], 34.3 µM (active). Further, in assay [12], the compound was called inactive.
For the compound `CC(C)(c1cc(Br)c(OCC(Br)CBr)c(Br)c1)c1cc(Br)c(OCC(Br)CBr)c(Br)c1` (stereo unspecified), the Potency entry in assay [9], in assay [10], in assay [2], in [3], in assay [14] and in assay [11] was “inactive” throughout. The Potency result in assay [4], in [5], in assay [6], in [7] and in assay [8] was “inactive” throughout. Besides, the compound was classed as inactive in assay [12].
As to `Nc1cc(Cl)c(O)c(Cl)c1`, the Potency entry in assay [16], in assay [1], in assay [10], in [17], in assay [3] and in assay [14] was “inactive” in each case. Also, the Potency entry in assay [4], in [15], in [6] and in assay [13] was “inactive” throughout. Further, the Potency in assay [8] was 15.9 µM (active).
As to `Cc1cc(C(C#N)c2ccc(Cl)cc2)c(Cl)cc1NC(=O)c1cc(I)cc(I)c1O` (stereo unspecified), the Potency in assay [1] is 29.8 µM (active); in assay [4], 16.8 µM (active). Besides, the Potency result in assay [3], in assay [14], in [11], in assay [15], in assay [6] and in assay [19] was “inactive” throughout. Further, the Potency entry in assay [20] and in assay [8] was “inactive” each time. Also, the result in [12] was inactive. Also, in [18], the max activation is -15.9%.
Take `CC[C@H](C)COC(=O)/C=C/c1ccc(N=Cc2ccc(OC)cc2)cc1`: the Potency result in assay [16], in [10], in [17], in [2], in assay [3] and in assay [14] was “inactive” each time. Moreover, the Potency entry in assay [4], in assay [15], in [6] and in [13] was “inactive” in each case. Also, the Potency in assay [1] is 30.6 µM (active); in [5] it was 61 µM (active); in assay [7], 30.6 µM (active); in assay [8], 70.9 µM (active).
As to `c1ccc(C(O[C@@H]2CCCN(CCc3ccc4c(c3)OCO4)C2)c2ccccc2)cc1`, the Potency result in assay [16], in assay [10], in [2], in assay [3], in [14] and in assay [11] was “inactive” in each case. In addition, the Potency entry in assay [15] and in assay [7] was “inactive” throughout. The outcome in assay [12] was inactive. Moreover, the Potency in [4] is 61.1 µM (active); in assay [8], 2.52 µM (active).
On to `CC(=O)c1ccc(C(C)=O)cc1`, for which the Potency entry in assay [16], in assay [1], in [2], in [3], in assay [14] and in [11] was “inactive” throughout. Moreover, the Potency result in assay [4], in assay [15], in [5], in [6], in assay [13] and in assay [7] was “inactive” in each case. In assay [8], the Potency entry was “inactive”. Besides, in assay [12], the result was inactive.
`CCN(CC)C(=O)c1cc(S(=O)(=O)Cc2ccccc2)c(N2CCC(c3ccccc3)CC2)cc1N(CC)CCN(C)C`: the Potency entry in assay [9] and in assay [11] was “inactive” throughout. Moreover, the Potency in assay [10] is 19.1 µM (active); in assay [4] it was 13.5 µM (active); in assay [5], 21.4 µM (active); in assay [13], 17 µM (active); in assay [7], 3.4 µM (active); in [8], 8.84 µM (active). Further, in assay [12], the call was inactive.

The values are drawn from PubChem BioAssay (Tox21).
